Test results reported in article PMC4336329 (PLoS ONE, 2015).
Out of some 310,000 compounds screened, about 14,000 (4.5%) showed an effect of 50% or more. Effects have a minus sign here. Many of the other results were omitted from the sample, so strong results are more common in it than they were.

biological target: human ether-à-go-go-related gene (hERG) potassium channel (human, UniProt Q12809); assay: primary screen, population patch clamp on CHO cells stably expressing hERG; higher = less effect of the substance
Sequence (Q12809 whole entry, looked up): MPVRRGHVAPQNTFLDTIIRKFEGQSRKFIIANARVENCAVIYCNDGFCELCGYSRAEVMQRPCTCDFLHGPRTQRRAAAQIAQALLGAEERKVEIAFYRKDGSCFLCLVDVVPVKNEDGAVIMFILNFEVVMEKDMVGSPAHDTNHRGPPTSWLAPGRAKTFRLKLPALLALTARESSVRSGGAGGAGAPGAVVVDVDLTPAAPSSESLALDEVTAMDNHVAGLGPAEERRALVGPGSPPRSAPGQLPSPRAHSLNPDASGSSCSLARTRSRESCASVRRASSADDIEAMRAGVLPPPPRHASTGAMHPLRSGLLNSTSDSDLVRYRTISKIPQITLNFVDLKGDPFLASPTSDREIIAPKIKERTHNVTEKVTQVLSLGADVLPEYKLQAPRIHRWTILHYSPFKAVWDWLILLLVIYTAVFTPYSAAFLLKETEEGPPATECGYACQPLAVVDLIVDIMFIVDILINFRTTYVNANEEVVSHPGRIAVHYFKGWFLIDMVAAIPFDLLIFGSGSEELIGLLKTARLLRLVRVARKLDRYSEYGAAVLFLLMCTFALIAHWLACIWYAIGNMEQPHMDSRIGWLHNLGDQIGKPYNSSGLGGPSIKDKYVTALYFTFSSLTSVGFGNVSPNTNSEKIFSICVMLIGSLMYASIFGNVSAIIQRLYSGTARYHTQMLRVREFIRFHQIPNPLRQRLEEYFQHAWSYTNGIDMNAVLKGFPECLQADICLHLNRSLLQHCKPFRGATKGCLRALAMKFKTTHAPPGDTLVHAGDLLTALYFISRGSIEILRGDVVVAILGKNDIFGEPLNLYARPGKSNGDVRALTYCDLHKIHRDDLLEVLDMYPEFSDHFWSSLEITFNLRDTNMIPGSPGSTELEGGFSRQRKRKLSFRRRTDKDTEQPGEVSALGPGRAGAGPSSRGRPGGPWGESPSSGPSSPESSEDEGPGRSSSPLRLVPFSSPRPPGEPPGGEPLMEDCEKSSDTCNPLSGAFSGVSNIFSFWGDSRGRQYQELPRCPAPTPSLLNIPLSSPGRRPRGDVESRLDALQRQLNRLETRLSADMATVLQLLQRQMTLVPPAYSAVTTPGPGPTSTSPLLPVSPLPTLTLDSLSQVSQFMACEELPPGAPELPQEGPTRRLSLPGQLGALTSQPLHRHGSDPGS
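Also: peak tail current of the secondary pulse compared with the same well before compound.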

Compound | hERG current change (%, negative = inhibition) at 10uM
Cc1ccc(-n2nc3c(=O)n(C(C)C(=O)NCCC4=CCCCC4)nc(C)c3c2C)cc1 (centres unmarked) | -51.4%
Cc1c(Cl)cccc1NC(=O)C1CCCN(S(C)(=O)=O)C1 (centres unmarked) | 22%
CCOc1ccc(NC(=S)Nc2ccc(OCc3ccccc3)cc2)cc1 | 4.64%
CCCCNc1nc(-c2ccccc2)nc(-n2ccnc2)n1 | 12.2%
CCOc1ccc(NC(=O)Cn2cc(C(=O)CC)c3ccccc32)cc1 | 14.7%
CC(=O)NC(CC(=O)OCc1ccc([N+](=O)[O-])cc1)c1ccccc1 (centres unmarked) | -63.1%
CSc1ccc(/C=C(\NC(=O)c2ccco2)C(=O)N2CCCCC2)cc1 | -29.6%
CCNC(=O)NC(=O)CSc1ccccc1F | 10.7%
COc1cc(/C=N/NC(=O)c2ccncc2)ccc1OCCN1CCCCC1 | -3.37%
CCn1c(SCc2ccc(C#N)cc2)nnc1-c1ccc(S(=O)(=O)N2CCCCC2)cc1 | -70.7%
CCOC(=O)C1CCCN(C(=O)c2cc(-c3ccncc3)nc3ccccc23)C1 (centres unmarked) | -32.4%
O=C(Nc1cccnc1)c1cccc(S(=O)(=O)N2CCOCC2)c1 | 4.06%
Cc1nnc(NC(=O)CSc2nnc(CNC(=O)c3ccc(S(=O)(=O)N(C)C)cc3)o2)s1 | 22.6%
CCOC(=O)COc1ccc(C2CC(C)=NN2c2ccccc2)cc1 (centres unmarked) | -0.31%
CC(OC(=O)c1cccc([N+](=O)[O-])c1)C(=O)NCc1ccc2c(c1)OCO2 (centres unmarked) | -11.4%
CC1CCN(CCCOc2ccc(Cl)cc2Br)CC1 | -76.3%
COc1cccc(NC(=O)CSc2ccc3nnc(-c4ccccn4)n3n2)c1 | -47.3%
CC(=O)c1ccc(N(C(=O)Cn2nnc3ccccc32)C(C(=O)NCc2ccccc2)c2ccccn2)cc1 (centres unmarked) | -73.2%
Cc1cc(C)cc(N2CC(c3nc4ccccc4n3C)CC2=O)c1 (centres unmarked) | -10.8%
CCCn1c(CC)nc([N+](=O)[O-])c1S(=O)(=O)c1ccccc1 | -23.8%
CSc1ccc(CN2CCC(n3nccc3NC(=O)C3CCOC3)CC2)cc1 (centres unmarked) | -67.8%
COC(=O)c1ccc(C)c(NC(=O)CN2C(=O)c3ccccc3S2(=O)=O)c1 | 6.46%
Cc1ccc(-n2ncc3c2CCCC3NC(=O)CCc2cnn(C)c2)cc1C (centres unmarked) | 7.27%

Compound | hERG current change (%, negative = inhibition) at 10uM
CNC(=O)c1c(NC(=O)CCS(=O)(=O)c2ccccc2)sc(C)c1C | 0.0126%
CC(O)CNc1nc2sc3c(c2c(=O)n1CCc1ccccc1)CCCCC3 (centres unmarked) | 13.1%
Cc1ccc(C(=O)Nc2nnc(S(=O)(=O)N3CCC(C)CC3)s2)cc1 | 21.8%
S=c1nccc(-c2ccc(Cl)cc2)[nH]1 | 15.4%
CCOC(=O)C1CCN(C(=O)c2ccc(OCC(=O)Nc3ccc(OCC)cc3)c(OC)c2)CC1 | -19.5%
O=S(=O)(c1ccc(Cl)cc1)N1CCC(O)(CN2CCN(Cc3ccccc3)CC2)CC1 | -75.8%
O=C(CS(=O)(=O)c1ccc(F)cc1)N1CCN(c2ccccc2)CC1 | -42.4%
Nc1cc(N)cc(C(=O)Nc2ccc3c(c2)C(=O)NC3=O)c1 | 12.1%
CCCN1C2CCCC1CC(NC(=O)c1ccc(C(C)(C)C)cc1)C2 (centres unmarked) | -37.1%
CCC(C)NC(=O)c1cn(CC)c2cc(N3CCN(C(=O)c4ccco4)CC3)c(F)cc2c1=O (centres unmarked) | -55.2%
CCOc1cccc2sc(N(CCN(CC)CC)C(=O)c3cccc(N4C(=O)CCC4=O)c3)nc12.Cl | -68.4%
COC(=O)CCCCC1SCC(NC(=O)OC)C1NC(=O)OC (centres unmarked) | 2.09%
CC(=O)C(Sc1nnnn1-c1ccc(O)cc1)c1ccccc1 (centres unmarked) | -14.3%
Cc1ccc(C#CC[N+](C)(C)CC#Cc2ccccc2)cc1.[Br-] | -75.9%
Cc1ccc(S(=O)(=O)CCC(=O)Nc2ccc3nc(C)sc3c2)cc1 | 3.75%
Cc1ccc(C(CNC(=O)Nc2ccccc2)N2CCN(C)CC2)cc1 (centres unmarked) | -28.9%
CCOC(=O)C1=C(C)N(CC(C)C)C(=O)/C1=C\c1ccc(OCC(=O)Nc2ccccc2)cc1 | -9.9%
CC1CCCN(C(=O)C2CCN(CCCc3ccccc3)CC2)C1.O=C(O)C(=O)O (centres unmarked) | -47.5%
COc1cc(/C=C/C(=O)O)ccc1OS(=O)(=O)c1c(C)cc(C)cc1C | -43.2%
COc1ccc(OCc2csc(N)n2)cc1 | 39.4%
Cc1cccc(CN2CCN(C(c3ccccc3)c3ccc(Cl)cc3)CC2)c1.Cl (centres unmarked) | 18.5%
COc1ccc(N2CCN(C(=O)CCSCc3ccccc3F)CC2)cc1 | -28.1%
COc1ccc(Nc2nc(C)c(-c3ccccc3)s2)cc1 | 14.9%

Compound | hERG current change (%, negative = inhibition) at 10uM
CN1CCN(C2=Cc3ccc(Cl)cc3Sc3ccc(F)cc32)CC1.CS(=O)(=O)O.O | -14.8%
CC(C)(C)NC(=S)NC(=O)C12CCC3CC(CC(C3)C1)C2 | 6.45%
CCOC(=O)N1CCN(S(=O)(=O)c2ccc(C(=O)N(CCCN(C)C)c3nc4ccc(Cl)cc4s3)cc2)CC1.Cl | -58.4%
CC[C@]12CCCN3CCc4c(n(c5ccccc45)[C@@](O)(C(=O)OC)C1)[C@@H]32 | -80.9%
Clc1ccc(-c2noc(CN3CCOCC3)n2)cc1 | 4.83%
Oc1ccc(Br)cc1CN1CCCCCCC1 | -47.6%
CC(C)N1C(=O)S/C(=C/c2cccnc2)C1=O | 8.88%
COc1ccc2c(C(=O)c3ccc(Cl)cc3)n(CCCC(N)=O)[n+]([O-])c2c1 | -55.5%
Cc1cccc(NC(=O)c2cc3c([nH]c4ccccc43)c(C)n2)c1C | 11.6%
Cc1ccccc1OCCC(=O)OCC(=O)N1CCN(S(=O)(=O)c2ccc(Cl)cc2)CC1 | -13.1%
CCOc1ccc(NC(=O)CN2CCN(CC(=O)Nc3ccc(F)c(F)c3)CC2)cc1 | -78.3%
CCCNC(=O)NC(=O)CSc1ncc(C(F)(F)F)cc1Cl | 12.6%
O=C(CN1C(=O)NC2(CCCC2)C1=O)OCc1ccc(Cl)cc1Cl | -20.9%
NNC(=O)CN1C(c2ccc(Cl)cc2)=Nc2ccc(Br)cc2C1c1ccccc1 (centres unmarked) | -53.3%
Cc1cccc(/C=C2\Sc3ccc(C(=O)N4CCOCC4)cc3N(C)C2=O)c1 | -40.7%
COc1cc(OC)c(C2=NOC(C(=O)N3CCN(C(=O)c4ccco4)CC3)C2)cc1Cl (centres unmarked) | -35.3%
COCCCNC(=O)CSc1nc2ccccc2c(=O)n1CCCC(=O)NCC1CCCO1 (centres unmarked) | -0.988%
O=C(Cc1ccccc1)NNC(=S)NC(=O)c1cccnc1 | 14.7%
CN1CCN(C(c2ccccc2)c2ccccc2)CC1.Cl | -12.1%
O=C(CN1CCN(c2ccccn2)CC1)Nc1ccc(Br)cc1 | -57.7%
O[C@@H]1CCCN2CCc3c([nH]c4ccccc34)[C@H]12 | 10.9%
Cc1ccc(/C(O)=C2/C(=O)C(=O)N(c3ccccn3)C2c2ccc([N+](=O)[O-])cc2)cc1 (centres unmarked) | 8.83%
CN1CCN(C(=O)C(C(=O)c2ccc(F)cc2)n2ccccc2=O)CC1 (centres unmarked) | -1.24%

Compound | hERG current change (%, negative = inhibition) at 10uM
COc1ccc(C(=O)NNC(=O)c2ccc(C(C)(C)C)cc2)cc1 | 4.1%
COc1ccccc1-n1cnnc1SCC(=O)c1cc(C)n(Cc2cccs2)c1C | -27.8%
CCc1nc(N2CCNCC2)c(C#N)c2c1CSC(C)(C)C2 | 2.02%
NS(=O)(=O)c1ccc(NC(=O)CN2CCN(S(=O)(=O)/C=C/c3ccccc3)CC2)cc1 | -9.04%
CCCCCCCNC(=O)C1(CC2CC(c3ccc(Cl)cc3)=NO2)CCN(C(=O)Cc2ccc(F)cc2)CC1 (centres unmarked) | -11%
O=C(c1ccccc1)N1CCN(c2nc3ccc([N+](=O)[O-])cc3s2)CC1 | -55.4%
C/C(Cn1cnc([N+](=O)[O-])n1)=N/NC(=O)COc1c(Cl)cc(Cl)cc1Cl | -31.4%
Cn1c(N)c(C(=O)COC(=O)CCC2CCCC2)c(=O)n(C)c1=O | -43.3%
Cc1noc(C)c1S(=O)(=O)N(CC(=O)N1CCn2c1nc1ccccc12)c1ccc(C(C)C)cc1 | -14.9%
CCOC(=O)c1ccc(Nc2cc(C)nc3nc(C)nn23)cc1 | -53%
COc1cccc2cc(C(=O)C3=C(O)C(=O)N(c4cc(C)on4)C3c3cccs3)oc12 (centres unmarked) | 22.9%
CN(CC(=O)Nc1ccc(Cl)cc1)C(=O)c1ccc(-n2cncn2)c([N+](=O)[O-])c1 | -70.3%
Cc1nn(CCCC(=O)Nc2ccccn2)c(C)c1[N+](=O)[O-] | 18.3%
COc1ccc(C(=O)N/C(=C\c2cn(S(=O)(=O)N(C)C)c3ccccc23)C(=O)NCCCn2ccnc2)cc1 | 1.07%
O=C(CCS(=O)(=O)c1cccs1)N1CCCC1 | 3.18%
COc1ccc(Br)cc1CN1CCN(Cc2c[nH]c3ccccc23)CC1.O=C(O)C(=O)O | -29.2%
COc1ccccc1Nc1nc(-c2sc(NC(=O)CC(C)C)nc2C)cs1 | 5.43%
CC1(C)CC(=O)C(C=NCCN2CCN(C(=O)Cc3ccc(Cl)cc3)CC2)=C(O)C1 | -62%
Cc1ccc(CN2CCN(CC(=O)N3CCC(C(N)=O)CC3)C2=O)cc1 | 5.43%
COc1cc(C2C(C(=O)c3cccs3)=C(O)C(=O)N2CCN2CCOCC2)cc(OC)c1OC (centres unmarked) | 14.3%
O=C(c1cc(-c2cccnc2)nc2ccc(Cl)cc12)N1CCN(S(=O)(=O)c2cccs2)CC1 | -4.28%
c1ccc(CN2CCC(N3CCN(Cc4ccc5c(c4)OCO5)CC3)CC2)cc1 | -39.8%
CN(C)/C=C/C(=C\C(=O)C(F)(F)F)Nc1ccc(C(F)(F)F)cc1 | 2.83%
